The supplement of paper PMC7156485
± gives the standard deviation of the averaged measurements.

How the values were obtained:
Conditions in all cases: concentration: 10 µM; 24 h
HCC1569 [1] = assay: cell number relative to DMSO (% of DMSO); higher = more cells (less growth inhibition / toxicity)
Outline: (§1)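 In 384-well plates holding 800 HCC1569 or TDF cells per well in RPMI with 10% FBS, compounds were tested at 10 µM for 24 h at 37 °C in triplicate. Fixation used 3.7% formaldehyde. Staining used a rabbit anti-H1.0 antibody with an AlexaFluor 647 secondary, plus DAPI. Each value, H1.0 nuclear intensity or cell number, is a median of replicates shown as percent of the plate control, and HCC1569 values were smoothed for positional effects.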

TDF [2] = assay: as above
Outline: as §1

TDF [3] = assay: H1.0 immunofluorescence intensity relative to DMSO (% of DMSO); higher = stronger H1.0 induction, active = 120 or more
Outline: as §1

HCC1569 [4] = assay: H1.0 immunofluorescence intensity relative to DMSO (% of DMSO); higher = stronger H1.0 induction, active = 140 or more
Outline: as §1
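Throughout, for H1.0 immunofluorescence intensity relative to DMSO: TDF is a line of transformed human dermal fibroblasts of mesenchymal origin.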
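Throughout, for cell number relative to DMSO: TDF denotes transformed human dermal fibroblasts of mesenchymal origin.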

Row | Compound | cell number (HCC1569 [1]) | cell number (TDF [2]) | H1.0 immunofluorescence intensity (TDF [3]) | H1.0 immunofluorescence intensity (HCC1569 [4])
1 | CCN1CC2(COC)CCC(OC)C34C5CC6C(OC)CC7(OCOC7(C(O)C23)C14)C5C6OC (stereo unspecified) [Delcorine] | 103 | 105 | 99 (inactive) | 94.3 (inactive)
2 | Cl.Cl.Clc1ccc(N2CC3CCC(C2)N3)nn1 | 103 | 110 | 90.8 (inactive) | 95.7 (inactive)
3 | CC1=C2C(=O)C3C(CC=C4CC(O)CCC43C)C2CCC12OC1CC(C)CNC1C2C (stereo unspecified) [Jervine] | 97.9 | 104 | 94.3 (inactive) | 92 (inactive)
4 | CC1OC(OC2CC(O)C3(CO)C4C(O)CC5(C)C(C6=CC(=O)OC6)CCC5(O)C4CCC3(O)C2)C(O)C(O)C1O (single isomer, unassigned; (-)) [(-)-Ouabain] | 49.5 ± 1.9 | 42.1 ± 1.4 | 119 (inactive) | 130 (inactive)
5 | CN1CCc2cccc(Cl)c2CC1.Cl | 103 | 98.7 | 96.2 (inactive) | 86.7 (inactive)
6 | CC(=O)OC1C2C(OC(=O)Cc3ccccc3)C(C)CC2(OC(C)=O)C(=O)C(C)=CC2C(CCC13CO3)C2(C)C (stereo unspecified) [Euphorbiasteroid] | 102 | 106 | 105 (inactive) | 91.5 (inactive)
7 | CC(C)N(CCC(C(N)=O)(c1ccccc1)c1ccccn1)C(C)C.O=P(O)(O)O (stereo unspecified) | 99.8 | 101 | 103 (inactive) | 102 (inactive)
8 | Cc1cc(C2CCCN2C)on1 (stereo unspecified) | 102 | 102 | 90.2 (inactive) | 88.1 (inactive)
9 | CCC1(O)C(=O)OCc2c1cc1n(c2=O)Cc2cc3ccccc3nc2-1 (stereo unspecified) [Camptothecin] | 54.2 ± 2.9 | 24 ± 1.1 | 128 (active) | 120 (inactive)
